Where “and” joins values, the source holds several entries; their conditions need not be identical. Equal values may be shown once. The panel holds about 83,000 compounds, 20% with a hit somewhere; the sample as a whole holds those more often.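 Note: values are percent growth. 100 is the growth of untreated cells, values between 100 and 0 indicate rising inhibition; between -100 and 0 indicates cell death.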 Calls of active or inactive are those of the source. Rule for the calls: active = growth percent below 10; inactive = the rest.
The compounds below were run on M14 melanoma (assay: NCI-60 one-dose screen, 48 h (100 = growth as untreated, 0 = no growth, -100 = all killed)). Conditions: 10 µM unless noted.

Row | SMILES | growth
1 | COc1ccc(C/C(C)=C(/c2ccc(OCCN3CCCC3)cc2)c2ccc(OC(=O)NCc3ccccc3)cc2)cc1 | -20.8% (active)
2 | CCN(CC)CCOc1ccc(/C(=C(\Cl)c2ccccc2)c2ccccc2)cc1 | -36.2% (active) and 43.3% (inactive)
3 | Cc1ccc(/C=C2\COc3ccc(O)c(O)c3C2=O)cc1 | 3.41% (active)
4 | COc1ccc2c(c1)oc1c(C)c3c(c(C)c12)C(=O)N(Nc1ccccc1)C3=O | 95.3% (inactive)
5 | CCC(=C(c1ccc(OCCCN(C)C)cc1)c1ccc(OCCCN(C)C)cc1)c1ccc(Cl)cc1 | -83.5% (active)
6 | CCOC(=O)c1c(-c2ccc(C)cc2)c(C#N)c(=O)n(-c2cccc(C(F)(F)F)c2)c1N | 106% (inactive)
7 | S=c1nc(CS)[nH]c2ccccc12 | 98.2% (inactive)
8 | O=C(N/N=C/c1ccc(O)cc1O)c1cccc(Nc2ccnc(C(F)(F)F)c2)c1 | -1.76% (active)
9 | CCN(CC)CCCN1C(=O)c2c(c(C)c3c(oc4cc(OC)ccc43)c2C)C1=O | 108% (inactive)
10 | Cc1ccc(NC(=O)c2ccc(CN3CCN(C)CC3)cc2)cc1Nc1nccc(-c2cccnc2)n1 | 113% (inactive) and 82.7% (inactive)
11 | COc1cc(/C=C2/C=C(c3ccc(C(C)(C)C)cc3)N(CCc3ccc(S(N)(=O)=O)cc3)C2=O)cc(OC)c1OC | 36.5% (inactive)
12 | O=c1c(/C=C/c2ccco2)nnc2sc(Nc3ccc(Cl)cc3)nn12 | 101% (inactive)
13 | Nc1[nH]nc(Nc2ccccc2)c1-c1nc2ccccc2s1 | 6.41% (active)
14 | CCCCCCCCn1ccc2cc(NC(=O)CN3CCN(c4nc(C)cc(N5CCCCC5)n4)CC3)ccc21 | 90.6% (inactive)
15 | CC/C(=C(/c1ccc(O)cc1)c1ccc(OCCN2CCCCCC2)cc1)c1ccc(Cl)cc1 | 17% (inactive)
16 | C=C(C)[C@@H]1CC[C@]2(C(=O)N3CCN(C)CC3)CC[C@]3(C)[C@H](CC[C@@H]4[C@@]5(C)CC(CCCNC(C)=O)(CCCNC(C)=O)[C@H](OC(C)=O)C(C)(C)[C@@H]5CC[C@]43C)[C@@H]12 | 104% (inactive)
17 | CCN(c1cc(-c2ccc(CN3CCC(/C=C/S(=O)(=O)c4ccccc4)CC3)cc2)cc(C(=O)NCc2c(C)cc(C)[nH]c2=O)c1C)C1CCOCC1 | 85.1% (inactive)

Row | SMILES | growth
18 | Nc1nc(N)c2c(n1)NC(c1ccc(Cl)cc1)CC(c1cccc(Nc3ccncc3)c1)=N2 (stereo not drawn) | 35.4% (inactive)
19 | C=C(c1ccc(C(=O)O)cc1)c1cc2c(cc1C)C(C)(C)CCC2(C)C | 87% (inactive) and 75.5% (inactive)
20 | O=C1OCC2=C1C(c1cccc([N+](=O)[O-])c1)c1cc3c(cc1N2CCO)CCC3 (stereo not drawn) | 3.09% (active)
21 | CCN(CC)/C([O-])=c1\cccc\c1=C1\N=C(c2ccccc2)N=C1[n+]1ccc(-c2ccccc2)cc1 | 89.6% (inactive)
22 | Cc1nc(-n2[nH]c(=O)ccc2=O)sc1N=Nc1ccccc1 | 97.7% (inactive)
23 | Cc1ccc(-c2nc3nc(-c4ccccc4)nc(N4CCCNCC4)c3o2)cc1 | -93.9% (active)
24 | O=C([C@H]1C[C@H]1c1ccc(S(F)(F)(F)(F)F)cc1)N1CCN(c2cc(Cl)ccc2C(F)(F)F)CC1 | 90.7% (inactive)
25 | OB(O)c1ccsc1-c1nc2ccc3[nH]ncc3c2c2c1CCCC2 | 41.4% (inactive)
26 | CC[C@]12CN3CCc4c([nH]c5ccccc45)[C@@](C(=O)OC)(c4cc5c(cc4OC)N(C)[C@H]4[C@@](O)(C(=O)OC)[C@H](OC(C)=O)[C@]6(CC)C=CCN7CC[C@]54[C@@H]76)CC(C3)[C@H]1O2 (stereo partly drawn) | -29.3% (active)
27 | COC(=O)N/N=C/c1c[n+]([O-])c2ccccc2[n+]1[O-] | 106% (inactive)
28 | Cn1ccnc1CN1CCSC(C(=O)Nc2ccccc2)C1 (stereo not drawn) | 98.1% (inactive)
29 | CCNC(=O)Oc1ccc(/C(=C(/C)Cc2ccc(OC)cc2)c2ccc(OCCN(CC)CC)cc2)cc1 | -63.6% (active)
30 | Cc1ccc(-c2nc(C#N)c(S(=O)(=O)N(C)C)o2)cc1 | 64.3% (inactive)
31 | COCCn1cc(-c2nc(-c3cn(CCOC)c4ncccc34)cs2)c2ccccc21 | 99.9% (inactive)
32 | Nc1nc2ccccc2c2c(=O)c3ccc(Cl)cc3sc12 | 94.5% (inactive)
33 | CC[C@]1(O)CC2CN(CCc3c([nH]c4ccccc34)C(C(=O)OC)(c3cc4c(cc3OC)N(C=O)[C@H]3[C@@](O)(C(=O)OC)[C@H](OC(C)=O)[C@]5(CC)[C@@H]6C[C@@H]6CN6CC[C@]43[C@@H]65)C2)C1 (stereo partly drawn) | -31.6% (active)

Reference: PubChem BioAssay (NCI)
